In PubChem BioAssay AID2081 (NMMLSC, 2009):

The compounds below were run against Bcl-2-like protein 2 (Homo sapiens) (UniProt Q92843) (assay: Bcl-W/Bim complex disruptors – biochemical, multiplexed, bead-based flow cytometry, HTS hits, confirmation (AID 2081)). Details: Bim-Bcl-W binding displacement; series mostly up to 100 µM; inhibition of binding: at the top concentration; call rule not given here.
Bcl-2-like protein 2 (Homo sapiens), sequence (Q92843 whole entry, looked up): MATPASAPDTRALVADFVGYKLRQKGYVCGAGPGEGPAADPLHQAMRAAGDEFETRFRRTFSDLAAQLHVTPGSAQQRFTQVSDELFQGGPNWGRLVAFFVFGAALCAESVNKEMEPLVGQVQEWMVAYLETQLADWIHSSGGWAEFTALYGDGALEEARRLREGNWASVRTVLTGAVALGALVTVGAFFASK

Inhibition of binding, inactive:
CN(CCO)c1cc(Sc2nc3ccccc3s2)c2nonc2c1[N+](=O)[O-] 4.07
COc1ccc(N2C(=O)C(Cl)=C(Oc3cccc(OC)c3)C2=O)cc1 -0.374
Cc1ccc(-c2cc(-c3ccc(F)cc3)c(C#N)c(N)n2)o1 7.5
O=C1c2ccccc2C(=O)N1CN(C(=O)COc1ccc(Cl)cc1Cl)c1cccc(F)c1 -1.52
S=c1[nH]cc(-c2ccccc2)n1-c1ccccc1 -0.382
O=C1C(Cl)=C(N2CCN(c3ccccc3[N+](=O)[O-])CC2)C(=O)c2ccccc21 34.6
CCN1C(=O)/C(=C\C=C2/C=CC=CN2CC)SC1=S 5.54
COc1cc(CNc2ccc3[nH]c(=O)[nH]c3c2)cc(Br)c1OCC(=O)NC(C)(C)C 12.4
